This is one part of the list. The hit rate among all sequences tested is not known here.
B1: HC1171 (peptide)
chain: CAVDGIMHTRAGNASASA
B2: FS-1739 (peptide)
chain: CARLHRFWEGAGNASASA
B3: HC2563 (peptide)
chain: CASTPCSAHAAGNASASA
B4: FS-1287 (peptide)
chain: CASTARLARAAGNASASA
B5: HC1331 (peptide)
chain: CASTALAELAAGNASASA
B6: FS-973 (peptide)
chain: CAALSRVRRAAGNASASA
B7: HC232 (peptide)
chain: CAPLGGAARAAGNASASA
B8: FS-1510 (peptide)
chain: CAALSRTARAAGNASASA
B9: FS-59 (peptide)
chain: CALTQRTARAAGNASASA
B10: HC254 (peptide)
chain: CAVPASAYQVAGNASASA
B11: HC2185 (peptide)
chain: CAEVLTSTWVAGNASASA
B12: FS-115 (peptide)
chain: CAALGRKARAAGNASASA
B13: HC865 (peptide)
chain: CAALGINAVAAGNASASA
B14: FS-198 (peptide)
chain: CASTARIRRNAGNASASA
B15: FS-662 (peptide)
chain: CAHIARALRNAGNASASA
B16: HC2581 (peptide)
chain: CASTPCSAHNAGNASASA
B17: FS-294 (peptide)
chain: CASHSRVRRAAGNASASA
B18: HC1013 (peptide)
chain: CAFDEMEECSAGNASASA
B19: FS-1511 (peptide)
chain: CAAQAREKRFAGNASASA
B20: FS-1730 (peptide)
chain: CARKNRSHIPAGNASASA
B21: FS-2004 (peptide)
chain: CAREHRSGEPAGNASASA
B22: FS-2956 (peptide)
chain: CARIVRSLMPAGNASASA
B23: FS-2420 (peptide)
chain: CARHLRSLEPAGNASASA
B24: FS-439 (peptide)
chain: CAHIFRKRRPAGNASASA
B25: FS-711 (peptide)
chain: CARQERNKRFAGNASASA
B26: FS-1955 (peptide)
chain: CARHLRSKVTAGNASASA
B27: HC2412 (peptide)
chain: CAEVPCHRPEAGNASASA
B28: HC2344 (peptide)
chain: CAEVICHRPSAGNASASA

Molecular target: furin, P09958
Test: furin cleavage Z-score vs untreated control; higher = more cleavage, active = 3.5 or more, inactive = 1 or less, 8 variable residues between constant flanks
Summary of the method: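 Sequencing of released DNA, tagged with adapters by PCR, gave read counts used as abundance. That DNA was freed when purified furin cut N-terminally bead-bound 8-mer peptides fused to a cDNA oligonucleotide, in 0.01 ml reactions at 1:10 enzyme:substrate in 50 mM HEPES pH 7.5 with CaCl2 and NaCl, lasting 7.5, 15 or 30 min. The cleavage Z-score was the lowess-adjusted log count versus furin-free reactions, scaled by median absolute deviation.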

Sequence of furin, P09958 (P09958 whole entry): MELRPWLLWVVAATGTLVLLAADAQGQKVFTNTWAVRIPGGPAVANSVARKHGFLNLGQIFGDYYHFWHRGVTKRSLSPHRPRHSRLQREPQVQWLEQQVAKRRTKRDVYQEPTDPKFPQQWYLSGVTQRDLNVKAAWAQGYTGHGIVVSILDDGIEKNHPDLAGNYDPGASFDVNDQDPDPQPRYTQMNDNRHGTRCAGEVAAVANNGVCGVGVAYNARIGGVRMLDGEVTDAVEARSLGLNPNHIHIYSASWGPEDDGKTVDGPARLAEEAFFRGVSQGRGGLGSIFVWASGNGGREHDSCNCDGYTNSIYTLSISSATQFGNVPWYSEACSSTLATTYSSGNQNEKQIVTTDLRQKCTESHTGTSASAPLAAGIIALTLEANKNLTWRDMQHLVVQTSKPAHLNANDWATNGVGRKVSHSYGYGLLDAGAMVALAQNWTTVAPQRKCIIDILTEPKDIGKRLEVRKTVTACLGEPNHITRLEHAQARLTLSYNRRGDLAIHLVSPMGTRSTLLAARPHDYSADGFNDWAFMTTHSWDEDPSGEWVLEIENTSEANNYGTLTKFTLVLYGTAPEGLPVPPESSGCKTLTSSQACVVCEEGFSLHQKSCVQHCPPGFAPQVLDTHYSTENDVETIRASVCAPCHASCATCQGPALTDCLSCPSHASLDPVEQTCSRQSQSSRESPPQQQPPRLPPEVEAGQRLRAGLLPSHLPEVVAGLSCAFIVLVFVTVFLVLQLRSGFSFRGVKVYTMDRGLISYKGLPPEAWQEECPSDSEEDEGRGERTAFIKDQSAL

Row | Sequence | furin cleavage Z-score (7.5 min) | furin cleavage Z-score (15 min) | furin cleavage Z-score (30 min)
1 | B1 | 1.01 | -0.806 (inactive) | 1.2
2 | B2 | 1.61 | -1.73 (inactive) | 0.551 (inactive)
3 | B3 | 1.54 | 0.374 (inactive) | -0.524 (inactive)
4 | B4 | 5.91 (active) | 8.42 (active) | 8.27 (active)
5 | B5 | -1.46 (inactive) | -0.668 (inactive) | 0.259 (inactive)
6 | B6 | 8.87 (active) | 9.48 (active) | 6.93 (active)
7 | B7 | -0.625 (inactive) | -0.427 (inactive) | -0.526 (inactive)
8 | B8 | 8.19 (active) | 7.7 (active) | 6.47 (active)
9 | B9 | 6.17 (active) | 5.48 (active) | 5.53 (active)
10 | B10 | 0.602 (inactive) | -1.58 (inactive) | -0.419 (inactive)
11 | B11 | 0.631 (inactive) | -0.524 (inactive) | 0.492 (inactive)
12 | B12 | 6.64 (active) | 6.76 (active) | 5.64 (active)
13 | B13 | 0.253 (inactive) | 0.918 (inactive) | -1.14 (inactive)
14 | B14 | 11.3 (active) | 11.2 (active) | 10.4 (active)
15 | B15 | 0.331 (inactive) | 1.47 | 0.623 (inactive)
16 | B16 | -0.0473 (inactive) | 1.28 | -0.895 (inactive)
17 | B17 | 11.4 (active) | 9.7 (active) | 7.37 (active)
18 | B18 | 0.602 (inactive) | 0.715 (inactive) | 0.322 (inactive)
19 | B19 | 6.88 (active) | 8.08 (active) | 8.04 (active)
20 | B20 | 0.266 (inactive) | -0.138 (inactive) | -0.417 (inactive)
21 | B21 | -1.1 (inactive) | -0.712 (inactive) | -1.7 (inactive)
22 | B22 | 6.15 (active) | 8.67 (active) | 10.9 (active)
23 | B23 | 5.02 (active) | 6.47 (active) | 5.66 (active)
24 | B24 | -0.371 (inactive) | -0.427 (inactive) | -0.596 (inactive)
25 | B25 | 8.02 (active) | 9.31 (active) | 10.8 (active)
26 | B26 | -0.109 (inactive) | -0.365 (inactive) | 0.464 (inactive)
27 | B27 | 1.1 | 0.551 (inactive) | -0.217 (inactive)
28 | B28 | -0.36 (inactive) | -0.916 (inactive) | 1.17

— the supplement of paper PMC3545927
